# Assay results from PubChem BioAssay (EPA / NIEHS).
# Where “and” joins values, the source holds several entries; their conditions need not be identical. Equal entries are not always repeated. More than one record can exist for a structure, and the calls need not agree. Calls of active or inactive are those of the source. The calls were made as follows: active = hit-call score of the fitted dose curve at least 0.9, where 1 is the maximum; inactive = score below 0.9.
# Legend:
# [1] = read-out: Interleukin-6 (IL6), IL6 (gene 3569); experiment: BSK_CASM3C_IL6: BioMAP Diversity Plus: CASM3C Assay for Interleukin-6 (IL6) Biomarker Activity for (AID 2283040); conditions: primary human coronary artery smooth muscle cells; actives raise or lower the signal
# [2] = read-out: Tissue plasminogen activator (tPA), PLAT (gene 5327); experiment: BSK_BE3C_tPA: BioMAP Diversity Plus: BE3C Assay for Tissue plasminogen activator (tPA) Biomarker Activity (AID 2283041); conditions: primary human bronchial epithelial cells; actives raise or lower the signal;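 as to outcome: tPA level quantified by ELISA one day after compound addition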
# Summary of the method: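 Primary human lung bronchial epithelial cultures receive test chemical; after 24 h, tPA is quantified by ELISA, and gain or loss of signal is fitted bidirectionally relative to DMSO baseline.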
# [3] = read-out: Interleukin-8 (IL8), CXCL8 (gene 3576); experiment: BSK_CASM3C_IL8: BioMAP Diversity Plus: CASM3C Assay for Interleukin-8 (IL8) Biomarker Activity (AID 2283042); conditions: primary human coronary artery smooth muscle cells; actives raise or lower the signal;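 also: IL-8 protein level quantified by ELISA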
# [4] = read-out: Human Leukocyte Antigen - DR isotype (HLADR), HLA-DRA (gene 3122); experiment: BSK_CASM3C_HLADR: BioMAP Diversity Plus: CASM3C Assay for Human Leukocyte Antigen - DR isotype (HLADR) Biomarker Activity (AID 2283043); conditions: primary human coronary artery smooth muscle cells; actives raise or lower the signal;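 also: cell-surface HLA-DR protein level quantified by ELISA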
# [5] = read-out: Macrophage colony-stimulating factor (MCSF), CSF1 (gene 1435); experiment: BSK_CASM3C_MCSF: BioMAP Diversity Plus: CASM3C Assay for Macrophage colony-stimulating factor (MCSF) Biomarker Activity (AID 2283044); conditions: primary human coronary artery smooth muscle cells; actives raise or lower the signal;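 also: M-CSF protein amount quantified by ELISA after 24 h exposure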
# [6] = read-out: Low-density lipoprotein receptor (LDLR), LDLR (gene 3949); experiment: BSK_CASM3C_LDLR: BioMAP Diversity Plus: CASM3C Assay for Low-density lipoprotein receptor (LDLR) Biomarker Activity (AID 2283045); conditions: primary human coronary artery smooth muscle cells; actives raise or lower the signal;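 also: LDLR protein level on the cell surface quantified by ELISA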
# [7] = read-out: Monocyte Chemoattractant Protein-1 (MCP1), CCL2 (gene 6347); experiment: BSK_CASM3C_MCP1: BioMAP Diversity Plus: CASM3C Assay for Monocyte Chemoattractant Protein-1 (MCP1) Biomarker Activity (AID 2283046); conditions: primary human coronary artery smooth muscle cells; actives raise or lower the signal;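 also: MCP-1 level quantified by ELISA 24 h after dosing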
# [8] = BSK_CASM3C_Proliferation: Cell Proliferation Assessment in the BioMAP Diversity Plus: CASM3C Assay (AID 2283047); conditions: primary human coronary artery smooth muscle cells;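 also: sulforhodamine B total protein stain as relative cell number at 560 nm; sub-confluent cells exposed 48 h before staining; fitted both ways against DMSO so gain or loss of cell number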
# [9] = read-out: Monokine induced gamma interferon (MIG), CXCL9 (gene 4283); experiment: BSK_CASM3C_MIG: BioMAP Diversity Plus: CASM3C Assay for Monokine induced gamma interferon (MIG) Biomarker Activity (AID 2283048); conditions: primary human coronary artery smooth muscle cells; actives raise or lower the signal;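 also: MIG protein level measured by ELISA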
# [10] = read-out: serum amyloid A (SAA), SAA1 (gene 6288); experiment: BSK_CASM3C_SAA: BioMAP Diversity Plus: CASM3C Assay for serum amyloid A (SAA) Biomarker Activity (AID 2283049); conditions: primary human coronary artery smooth muscle cells; actives raise or lower the signal;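 also: SAA protein level quantified by ELISA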
Structure (SMILES),outcome [1],outcome [2],outcome [3],outcome [4],outcome [5],outcome [6],outcome [7],outcome [8],outcome [9],outcome [10],AC50 [7],AC50 [8],AC50 [1],AC50 [2],AC50 [3],AC50 [4],AC50 [5],AC50 [9],AC50 [10],AC50 [6]
CNC(=O)Oc1cccc(N=CN(C)C)c1,inactive,inactive,inactive,inactive,inactive,inactive,inactive,inactive,inactive,inactive,,,,,,,,,,
O=C(Nc1ccccc1)Nc1cnns1,inactive,inactive,inactive,inactive,inactive,inactive,inactive,inactive,inactive,inactive,,,,,,,,,,
O=C(NC(=O)c1c(F)cccc1F)Nc1ccc(OC(F)(F)C(F)OC(F)(F)F)c(Cl)c1 (configuration not stated),inactive,inactive,inactive,inactive,inactive,inactive,inactive,inactive,inactive,inactive,,,,,,,,,,
COP(=S)(OC)Oc1ccc([N+](=O)[O-])cc1,inactive,inactive,inactive,inactive,inactive,inactive,,inactive,inactive,inactive,0.877 µM (active),,,,,,,,,
CCCN(CCOc1c(Cl)cc(Cl)cc1Cl)C(=O)n1ccnc1,inactive,inactive,inactive,inactive,inactive,inactive,inactive,,inactive,inactive,,26.8 µM (active),,,,,,,,
[2H]C1([2H])[n+]2ccccc2-c2cccc[n+]2C1([2H])[2H],inactive,inactive,inactive,inactive,inactive,inactive,,,inactive,inactive,0.156 µM (active),10.6 µM (active),,,,,,,,
CNC(=O)CSP(=S)(OC)OC,inactive,inactive,inactive,inactive,inactive,inactive,inactive,inactive,inactive,inactive,,,,,,,,,,
N#Cc1c(Cl)c(Cl)c(Cl)c(C#N)c1Cl,,,,,,inactive,,,,,3.56 µM (active),0.148 µM (active),3.56 µM (active),3.97 µM (active),3.36 µM (active),6.09 µM (active),3.31 µM (active),2.14 µM (active),4.82 µM (active),
COC(=O)c1ccccc1S(=O)(=O)NC(=O)N(C)c1nc(C)nc(OC)n1,inactive,inactive,inactive,inactive,inactive,inactive,inactive,inactive,inactive,inactive,,,,,,,,,,
ClC1C(Cl)C(Cl)C(Cl)C(Cl)C1Cl (configuration not stated),inactive,inactive,inactive,inactive,inactive,inactive,inactive,inactive,inactive,inactive,,20 µM (active) and 29.6 µM (active),,,,,32.4 µM (active),,34.8 µM (active),27.8 µM (active)
CC(C)(C)C(O)/C(=C\c1ccc(Cl)cc1Cl)n1cncn1 (configuration not stated),inactive,,inactive,inactive,inactive,inactive,inactive,,inactive,inactive,,20 µM (active),,8.37 µM (active),,,,,,
CC[C@H](C)[C@H]1O[C@]2(C=C[C@@H]1C)C[C@@H]1C[C@@H](C/C=C(\C)[C@@H](O[C@H]3C[C@H](OC)[C@@H](O[C@H]4C[C@H](OC)[C@@H](O)[C@H](C)O4)[C@H](C)O3)[C@@H](C)/C=C/C=C3\CO[C@@H]4[C@H](O)C(C)=C[C@@H](C(=O)O1)[C@]34O)O2 (tested in a mixture with another compound),,,,,,inactive,,,,inactive,11.7 µM (active),6.85 µM (active),13.9 µM (active),5.27 µM (active),17.4 µM (active),9.73 µM (active),20 µM (active),29.7 µM (active),,
O=C(O)C(F)(F)C(F)(F)C(F)(F)C(F)(F)C(F)(F)C(F)(F)C(F)(F)F,inactive,inactive,inactive,inactive,inactive,inactive,inactive,inactive,inactive,inactive,,16.6 µM (active),,,,,,36.6 µM (active),,
OCCOc1ccccc1,inactive,inactive,inactive,inactive,inactive,inactive,inactive,inactive,inactive,,,,,,,,,,20 µM (active),
CCS(=O)(=O)c1cccnc1S(=O)(=O)NC(=O)Nc1nc(OC)cc(OC)n1,inactive,inactive,inactive,inactive,inactive,inactive,inactive,inactive,inactive,,,,,,,,,,16.4 µM (active),
O=S1OCC2C(CO1)C1(Cl)C(Cl)=C(Cl)C2(Cl)C1(Cl)Cl (configuration not stated),inactive,,,,,inactive,,,,,31.7 µM (active),32.7 µM (active),,21.5 µM (active),29.6 µM (active),32.5 µM (active),31.5 µM (active),32.1 µM (active),32.7 µM (active),
Oc1ccc(Cl)cc1Cc1ccccc1,inactive,,inactive,,,inactive,,,inactive,,37.5 µM (active) [middle of 4 runs],32.2 µM (active) [middle of 7 runs],30.5 µM (active) [middle of 4 runs],29.7 µM (active) [middle of 7 runs],31.5 µM (active) [middle of 5 runs],31.1 µM (active) [middle of 7 runs],29.6 µM (active) [middle of 7 runs],32.7 µM (active) [middle of 6 runs],31.1 µM (active) [middle of 6 runs],29.1 µM (active) [middle of 5 runs]
CCOCN(C(=O)CCl)c1c(C)cccc1CC,inactive,inactive,,inactive,inactive,inactive,inactive,,inactive,inactive,,30 µM (active),,,15.8 µM (active),,,,,
COP(=S)(OC)Oc1ccc(SC)c(C)c1,inactive,inactive,inactive,inactive,inactive,inactive,inactive,inactive,inactive,inactive,,,,,,,,,,
O=S(=O)(O)C(F)(F)C(F)(F)C(F)(F)C(F)(F)C(F)(F)C(F)(F)C(F)(F)C(F)(F)F,inactive,inactive,inactive,inactive,inactive,inactive,inactive,inactive,inactive,inactive,,,,15.3 µM (active) and 16 µM (active) and 25.9 µM (active),,,,47.3 µM (active) and 52.5 µM (active),,
CCOc1nc(NC)nc(NC(=O)NS(=O)(=O)c2ccccc2C(=O)OC)n1,inactive,inactive,inactive,inactive,inactive,inactive,inactive,inactive,inactive,inactive,,,,,,,,,,
CC(C)N(C(=O)COc1nnc(C(F)(F)F)s1)c1ccc(F)cc1,inactive,inactive,inactive,inactive,inactive,inactive,inactive,inactive,inactive,inactive,,,,,,,,,,
O=[N+]([O-])c1c(Cl)c(Cl)c(Cl)c(Cl)c1Cl,inactive,inactive,inactive,inactive,inactive,inactive,inactive,inactive,inactive,inactive,,,,,,,,,,
CCN(CC)C(=O)SCc1ccc(Cl)cc1,inactive,inactive,inactive,inactive,inactive,inactive,inactive,,inactive,inactive,,16.4 µM (active),,,,,,,,
C[C@H]1[C@H](c2ccc(Cl)cc2)SC(=O)N1C(=O)NC1CCCCC1,,inactive,inactive,inactive,inactive,inactive,inactive,,inactive,inactive,,20 µM (active),7.98 µM (active),,,,,,,
CNC(=O)Oc1ccccc1OC(C)C,inactive,inactive,inactive,inactive,inactive,inactive,inactive,inactive,inactive,inactive,,,,,,,,,,
